Results filed as inconclusive are left out. The source made the active and inactive calls. Rule for the calls: active = hit-call score of the fitted dose curve at least 0.9, where 1 is the maximum; inconclusive = response in the unintended direction; inactive = score below 0.9.

In this assay the target is Bile acid receptor (Homo sapiens) (UniProt Q96RI1). Briefly: NVS_NR_hFXR_Antagonist: NovaScreen (NVS) Nuclear Receptor Binding Assay for human Farnesoid X Receptor Antagonism (FXR) (AID 2283350). The protocol: NVS_NR_hFXR_Antagonist is a biochemical, single-readout assay that uses extracted gene-proteins in a cell-free assay. Measurements were taken 1 hour after chemical dosing in a 384-well plate.NVS_NR_hFXR_Antagonist is one of one assay component(s) measured or calculated from the NVS_NR_hFXR_Antagonist assay. It is designed to make measurements of fluorescent resonance energy transfer, a form of binding reporter, as detected with fluorescent resonance energy transfer signals by Time-Resolved Fluorescence Resonance Energy Transfer (TR-FRET) technology.Data from the assay component NVS_NR_hFXR_Antagonist was analyzed into 1 assay endpoint. This assay endpoint, NVS_NR_hFXR_Antagonist, was analyzed in the positive analysis fitting direction relative to DMSO as the negative control and baseline of activity. Using a type of binding reporter, loss-of-signal activity can be used to understand changes in the binding as they relate to the gene NR1H4. Furthermore, this assay endpoint can be referred to as a primary readout, because the performed assay has only produced 1 assay endpoint. To generalize the intended target to other relatable targets, this assay endpoint is annotated to the nuclear receptor intended target family, where the subfamily is non-steroidal.
Chain of Bile acid receptor (Homo sapiens) (Q96RI1 whole entry, looked up): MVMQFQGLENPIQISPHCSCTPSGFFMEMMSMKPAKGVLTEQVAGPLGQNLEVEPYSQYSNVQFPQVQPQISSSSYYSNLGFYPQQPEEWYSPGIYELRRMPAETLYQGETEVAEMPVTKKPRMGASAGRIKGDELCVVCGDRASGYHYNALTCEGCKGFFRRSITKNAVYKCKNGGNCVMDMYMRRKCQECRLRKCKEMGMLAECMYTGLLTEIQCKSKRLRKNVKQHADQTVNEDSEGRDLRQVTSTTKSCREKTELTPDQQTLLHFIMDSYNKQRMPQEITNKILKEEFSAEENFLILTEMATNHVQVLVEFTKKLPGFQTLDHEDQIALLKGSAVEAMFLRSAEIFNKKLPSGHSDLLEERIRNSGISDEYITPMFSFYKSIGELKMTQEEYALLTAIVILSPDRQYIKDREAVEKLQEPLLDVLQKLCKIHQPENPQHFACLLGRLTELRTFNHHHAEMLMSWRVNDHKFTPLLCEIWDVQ
Binding assays used specific radioligands (tritiated, iodinated) with non-radioactive competitive displacement ligands in agonist or antagonist protocols (as indicated) and various reference compounds and inhibitors to titrate specific binding to receptors and transporters. Most enzyme assays (CYPs, kinases, phosphatases, proteases, HDACs) used recombinant protein and specific substrates (fluorescence mostly, some colorimetric and radioactive) and inhibitors, followed by a biochemical separation of substrate and product. All assays for the biochemical HTS were initially run in duplicate at a single concentration (10 uM for CYP450 assays and 25 uM for all others). […] Each assay was run with positive and negative controls, and concurrent controls on every plate. The follow-up (secondary) screen tested active chemical-pairs in concentration series, as well as a few additional assays not tested in the primary screen, some selected negative inactives, and several cases re-run in the concentration series for confirmatory purposes.
As for `CNc1cnn(-c2cccc(C(F)(F)F)c2)c(=O)c1Cl`, the result was inactive.

As for `COc1ccc(C(=CC(=O)N2CCOCC2)c2ccc(Cl)cc2)cc1OC`, the outcome was inactive.

In the case of `Cc1ccn2nc(S(=O)(=O)Nc3c(F)cccc3F)nc2n1`, the result was inactive.

As to `CCOP(=O)(OCC)Oc1cc(C)nc(C(C)C)n1`, the outcome was inactive.

On to `CSc1nnc(C(C)(C)C)c(=O)n1N`, for which the call was inactive.

Turning to `CC1(C(=O)Nc2ccc(O)c(Cl)c2Cl)CCCCC1`, the result was inactive. Still for that read-out and setting: the same measure for `CCCSP(=O)(OCC)SCCC`: “inactive”; for `CCCCOC(=O)c1ccccc1C(=O)O`: “inactive”; for `C=C(C)[C@H]1Cc2c(ccc3c2O[C@@H]2COc4cc(OC)c(OC)cc4[C@@H]2C3=O)O1`: “inactive”. `CC(COc1ccc(Oc2ccccc2)cc1)Oc1ccccn1` (stereo not given): the AC50 is 6.89 µM (active).

The values above are taken from PubChem BioAssay (EPA / NIEHS).
